Our source for the Potency values is PubChem BioAssay (NCATS).

Assay in all cases: qHTS profiling for inhibitors of Plasmodium falciparum proliferation (AID 504749); further: nearly all actives have a fitted effect of over 60% in size
Holding throughout (settings): P. falciparum in erythrocytes, SYBR Green DNA, 72 h; series mostly up to 28.7 µM
Background: Quantitative high-throughput screening tests each substance at several concentrations.

In one assay the test system is CP247. The essentials:
(§1)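 In a 72 h erythrocytic culture (37 C, humidified, 5% CO2) at 2.5% hematocrit and 0.3% starting parasitemia, compounds were tested; SYBR Green I in detergent lysis buffer stained parasite DNA overnight.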

The test system of a further assay is CP260. The essentials:
as §1

A further assay deals with CP268. The essentials: as §1
The test system of the next assay is CP269. An outline of the steps: as §1
In a further assay the test system is CP286. An outline of the steps: as §1
For the next assay, the system named is CP291. The essentials:
as §1

Another assay concerns CP297. The essentials: as §1
For a further assay, the system named is CP335. An outline of the steps:
as §1

A further assay has as its system CP256. The essentials: as §1
The subject of another assay is CP262. An outline of the steps: as §1
A further assay relates to CP266. An outline of the steps:
as §1

The next assay concerns CP305. The essentials:
as §1

The next assay relates to CP315. The essentials: as §1
For another assay, the system named is CP325. The essentials:
as §1

A further assay has as its system CP329. An outline of the steps: as §1
The next assay concerns CP252. The essentials: as §1
For the next assay, the system named is CP265. An outline of the steps:
as §1

The subject of another assay is CP250. The essentials: as §1
The test system of a further assay is DFO2036. The essentials:
as §1

A further assay has as its system CP238. The essentials: as §1

Results filed as inconclusive are left out. The source made the active and inactive calls. The call rests on the fitted dose curve; in most records, active means well fitted inhibition curve with a large enough effect; inconclusive means small, poorly fitted or top-dose-only effect; inactive means flat fitted curve, though single readings scatter.
Potency means the concentration at half of the fitted maximal effect.

Consider `CCN(CC)CCOc1ccc(C(O)(Cc2ccc(Cl)cc2)c2ccc(C)cc2)cc1` (stereo unspecified), for which the Potency in the assay with CP247 was 10 µM (active); with CP260, 11.2 µM (active); in the assay on CP268, 19 µM (active); with CP269, 15.1 µM (active); with CP286 it was 10 µM (active); with CP291 it was 13.5 µM (active). The Potency was 16.9 µM (active) with CP297 and 12 µM (active) in the assay on CP335.

In the case of `CCN(CC)CCNC(=O)COc1ccc(Cl)cc1`, the Potency entry with CP256, in the assay with CP262, in the assay with CP266, in the assay with CP268, with CP269 and in the assay with CP291 was “inactive” in each case. In addition, the Potency result in the assay on CP305, in the assay with CP315, in the assay on CP325, with CP329 and in the assay on CP335 was “inactive” throughout.

Turning to `CCCCCCCCCCCCCCCC[N+](C)(C)CCN(Cc1ccc(OC)cc1)c1ncccn1`, the Potency result in the assay with CP252, in the assay on CP256, in the assay on CP265, in the assay with CP268, in the assay on CP297 and in the assay with CP305 was “inactive” in each case. The Potency result in the assay on CP315 and with CP329 was “inactive” in each case.

With `CC(C)NC[C@@H](O)COc1cccc2ccccc12`, the Potency entry in the assay with CP250, in the assay on CP262, in the assay with CP266, in the assay on CP268, in the assay on CP297 and with CP315 was “inactive” each time. In addition, the Potency entry with CP325 was “inactive”. Moreover, the Potency is 12.6 µM (active) in the assay with CP260 and 10 µM (active) with CP265.

For the compound `CNCCC(Oc1ccccc1C)c1ccccc1` (stereo unspecified), the Potency entry in the assay with CP250, in the assay on CP252, in the assay on CP260, in the assay on CP262, in the assay with CP269 and in the assay with CP286 was “inactive” each time. The Potency entry in the assay on CP291, in the assay with CP297, in the assay with CP315, with CP325, with CP335 and with DFO2036 was “inactive” each time.

For `O=C1OCCN1/N=C/c1ccc([N+](=O)[O-])o1`, the Potency entry in the assay on CP262, in the assay on CP266, with CP269, in the assay with CP297, in the assay on CP315 and in the assay on CP325 was “inactive” each time. Further, the Potency entry with CP329 is “inactive”.

In the case of `C[C@@H]1CN(CCCn2c3ccccc3c3ccccc32)C[C@H](C)N1`, the Potency in the assay with CP247 is 4.47 µM (active); in the assay on CP260 it was 11.2 µM (active); in the assay with CP265 it was 7.94 µM (active); in the assay with CP286, 12.6 µM (active); in the assay with DFO2036 it was 14.1 µM (active). The Potency entry with CP266 and with CP315 was “inactive” throughout.

`OC(CCN1CCCCC1)(c1ccccc1)c1ccccc1`: the Potency entry in the assay on CP250 and with CP266 was “inactive” in each case. For the same compound, the results for the Potency in the assay with CP265, with CP286 and with CP297 were 8.91 µM (active), 11.2 µM (active) and 6.01 µM (active), respectively.

On to `CNCCC=C1c2ccccc2CCc2ccccc21`, for which the Potency with CP265 was 7.94 µM (active). The Potency entry in the assay on CP268 and with CP315 was “inactive” in each case.

In the case of `COc1cc(-c2ccc(=O)[nH]n2)ccc1OC(F)F`, the Potency result in the assay on CP250, in the assay on CP252, in the assay on CP266, in the assay with CP268, in the assay on CP286 and in the assay on CP291 was “inactive” each time. In addition, the Potency result with CP305 and in the assay with CP325 was “inactive” each time. In addition, the Potency with CP256 is 3.16 µM (active); in the assay with CP265, 0.316 µM (active); with DFO2036, 0.501 µM (active).

`COC(=O)[C@H]1[C@H]2C[C@H]3c4[nH]c5ccccc5c4CCN3C[C@H]2CC[C@@H]1O`: the Potency result with CP262, in the assay with CP266, in the assay on CP268, in the assay with CP269, in the assay with CP291 and in the assay with CP297 was “inactive” in each case. Further, the Potency result in the assay on CP305, in the assay on CP315, with CP325, in the assay on CP329 and with CP335 was “inactive” each time.

Consider `c1ccc(-c2ccc(C(c3ccccc3)n3ccnc3)cc2)cc1` (stereo unspecified), for which the Potency with CP247 was 7.94 µM (active); with CP252, 10 µM (active); in the assay on CP297, 6.75 µM (active); in the assay with CP315 it was 16.9 µM (active). Besides, in the assay with CP262, the Potency entry is “inactive”.

Regarding `O=c1c(-c2ccccc2)c1-c1ccccc1`, the Potency was 11.2 µM (active) in the assay on CP250, 8.91 µM (active) with CP260 and 7.94 µM (active) with CP286. For the same compound, the Potency entry in the assay on CP262 is “inactive”.

As to `COc1ccc(CN2CCN(C(c3ccc(F)cc3)c3ccc(F)cc3)CC2)c(OC)c1OC`, the Potency was 10 µM (active) in the assay with CP247; 8.91 µM (active) in the assay on CP250; 10 µM (active) with CP252; 7.94 µM (active) in the assay on CP260; 11.2 µM (active) in the assay with CP265; 15.1 µM (active) in the assay on CP269. Further, the Potency with CP286 is 7.08 µM (active); in the assay on CP325, 16.9 µM (active); in the assay with CP335, 6.01 µM (active).

As to `CN(C)CC/C=C1\c2ccccc2Sc2ccc(Cl)cc21`, the Potency entry in the assay on CP250, with CP262, in the assay with CP266, with CP268, in the assay on CP297 and in the assay with CP305 was “inactive” in each case. Further, the Potency result in the assay with CP315 and in the assay with CP329 was “inactive” throughout. The Potency in the assay with CP260 is 8.91 µM (active); in the assay on CP286, 11.2 µM (active).

Take `NC(CS)C(=O)O` (stereo unspecified): the Potency was 8.91 µM (active) in the assay on CP260 and 12.6 µM (active) in the assay on DFO2036. Further, the Potency entry in the assay with CP262, in the assay on CP315 and with CP329 was “inactive” throughout.

In the case of `CN(C)C(=S)SC(=S)N(C)C`, the Potency in the assay on CP250 was 11.2 µM (active); in the assay with CP256, 10 µM (active); in the assay with CP260, 10 µM (active); with CP269, 10.7 µM (active); with CP286 it was 11.2 µM (active); in the assay on CP305 it was 15.1 µM (active). For the same compound, the Potency is 15.1 µM (active) in the assay on CP325, 8.49 µM (active) with CP335 and 10 µM (active) with DFO2036. The Potency entry in the assay on CP262 and in the assay with CP266 was “inactive” in each case.

For `Oc1ccc(O)cc1`, the Potency entry with CP268 and in the assay on CP291 was “inactive” in each case. The Potency in the assay on CP335 was 2.39 µM (active).

In the case of `CC(=O)N/N=C/c1ccc([N+](=O)[O-])o1`, the Potency entry in the assay with CP238, in the assay on CP266, with CP268, in the assay with CP269, in the assay with CP286 and with CP291 was “inactive” in each case. The Potency entry with CP305, in the assay with CP315, in the assay with CP325, with CP329 and in the assay with CP335 was “inactive” in each case. In the assay on CP260, the Potency was 7.94 µM (active).
